mIDH1 inhibitor: blocks human mutant IDH1 R132H enzyme; Potency, µM (highest dose often 76.6 µM), inactives show at the top dose activity change, negative = inhibition, hits mostly inhibitors; IDH1-R132H enzyme, NADPH consumption, diaphorase/resazurin fluorescence; O75874; 390,000 tested, 0.093% active; note: potency is the fitted concentration of half-maximal effect; % is set by controls: 0 for no effect and ±100 for the full control effect; nearly all actives have a fitted effect of over 65% in size
Target sequence (O75874 whole entry R132H, stated change not applied): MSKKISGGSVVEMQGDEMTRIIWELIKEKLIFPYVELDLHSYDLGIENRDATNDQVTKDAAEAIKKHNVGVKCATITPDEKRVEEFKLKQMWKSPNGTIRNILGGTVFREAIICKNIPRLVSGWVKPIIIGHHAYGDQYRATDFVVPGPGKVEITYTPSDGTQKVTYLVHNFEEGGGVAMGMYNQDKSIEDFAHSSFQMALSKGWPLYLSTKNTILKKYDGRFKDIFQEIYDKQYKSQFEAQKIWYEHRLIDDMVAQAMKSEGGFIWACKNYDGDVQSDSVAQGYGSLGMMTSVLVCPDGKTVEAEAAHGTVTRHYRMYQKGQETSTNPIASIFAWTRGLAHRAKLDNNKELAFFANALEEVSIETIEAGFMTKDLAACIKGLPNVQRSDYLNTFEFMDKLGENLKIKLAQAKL
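IDH1-R132H (0.5 ug/mL dispensed) in pH 7.5 Tris buffer was preincubated 30 min with compound, then given a substrate mix of 0.016 mM NADPH and 2 mM alpha-KG for 80 min at room temperature; remaining NADPH was read by diaphorase/resazurin fluorescence.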
RGS4 inh: blocks human RGS4-accelerated GTP hydrolysis; P49798; Transcreener GDP fluorescence polarization, RGS4-accelerated GTP hydrolysis; Potency, µM (doses to about 114 µM), for inactives: at the top dose activity change, negative = inhibition, most hits filed as inhibitors; 390,000 tested, 0.039% active; AID 504845; note: potency is the fitted concentration of half-maximal effect; % is set by controls: 0 for no effect and ±100 for the full control effect; nearly all actives have a fitted effect of over 75% in size
Target sequence (P49798 whole entry, looked up): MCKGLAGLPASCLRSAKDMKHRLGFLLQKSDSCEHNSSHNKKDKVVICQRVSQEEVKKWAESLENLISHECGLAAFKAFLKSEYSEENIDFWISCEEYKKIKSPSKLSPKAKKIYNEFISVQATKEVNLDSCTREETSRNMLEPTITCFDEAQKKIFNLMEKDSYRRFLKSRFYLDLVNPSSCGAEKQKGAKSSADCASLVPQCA
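MLSMR compounds (23 nl, pin-transferred) preincubated 10 min at room temperature with a 500nM (2x) first reagent, then RGS4 at 900nM (2x) plus Transcreener GDP mix added; fluorescence polarization (620/688 nm) read before and after 90 min at 30 °C.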
ClpP mod: qHTS Assay for Activators of ClpP. purified B. subtilis ClpP, FRET peptide cleavage, 20 min. ATP-dependent Clp protease proteolytic subunit (Bacillus subtilis (strain 168)), P80244. 340,000 tested, 1.9% active. Potency, µM (titrated, usually from 57.5 µM), for inactives: at the highest dose activity change, negative = active; active = well fitted falling curve with a large enough effect; inconclusive = small, poorly fitted or top-dose-only effect; inactive = no such curve, though single readings can be large or run the other way; note: potency is the fitted concentration of half-maximal effect; the source files actives as falling curves though it sought activators and does not explain the sign; nearly all actives have a fitted effect of over 65% in size
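Purified B. subtilis ClpP, 10 microg/mL final in Tris/HCl pH8 with KCl, BSA, glycerol and Tween-20, cleaved an Abz/nitrotyrosine-quenched decapeptide. Fluorescence (ex 320, em 430) was read at 0 and 20 min at room temperature. Delta was normalized to 5.8 microM ADEP and DMSO/no-enzyme controls.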
Mito fusion yeast: mitochondrial division inhibition or fusion activation. S. cerevisiae fusion-defective mutant growth rescue, CellTiterGlo 48 h. Potency, µM (series often up to 46.1 µM), without a hit: top-dose growth rescue (activation), actives largely listed as activators. 320,000 tested, 0.23% active. AID 485298; note: potency is the fitted concentration of half-maximal effect; % of control where 0% means no effect; nearly all actives have a fitted effect of over 45% in size
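Compounds are tested for their ability to restore growth of mitochondrial fusion-defective yeast strains at non-permissive 37C in YPEG medium over 48 hours. Viability is quantified by luciferase luminescence.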
S-ASM inh: inhibitors of human secretory acid sphingomyelinase | P17405 | placental ASM, HMU-PC fluorogenic substrate, 60 min | Potency, µM (top dose mostly 57.5 µM), for inactives: at the highest dose activity change, negative = inhibition, most hits filed as inhibitors | 340,000 tested, 0.006% active; note: potency is the fitted concentration of half-maximal effect
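Steps: dispense placental human ASM, pin compound, wait 10 min at room temperature, add HMU-PC0 substrate at 9 uM final, incubate 60 min at 37 °C, add stop solution raising pH to 10, read fluorescence.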
LDHA inh: LDHA (human) enzyme inhibition. purified LDHA, NADH/diaphorase-resazurin fluorescence; hits give low values. activity change, % (values are at about 110 or 230 µM). 480,000 tested, 0.15% active; in the data active = activity change below about -30%; inconclusive = mostly about -25% to -30%;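 note: plate controls were DMSO wells for no effect and wells without enzyme for full effect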
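LDH5 2 nM; NADH 0.06 mM, pyruvate 0.2 mM; 200 mM Tris pH 7.4, EDTA, Tween-20; 5 min RT. Detection: diaphorase 0.133 mg/mL + resazurin 37 µM, fluorescence ex540/em590 at 0 and 20 min; normalized to enzyme-free and DMSO wells.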
Numbers without * were called inactive; i = inactive; ? = inconclusive; . = no result given; ! = repeats disagree; [ ] = dose if it differs, or a comment. Many of the other results were omitted from the sample, so hits are more common in it than they were. Unless noted, calls come from the whole dose curve; as a rule, active = well fitted curve in the direction sought with a large enough effect; inconclusive = small, poorly fitted or top-dose-only effect, or another doubt; inactive = no such curve, though single readings can be large; an effect the other way counts as inactive or inconclusive.

SMILES	mIDH1 inhibitor	RGS4 inh	ClpP mod	Mito fusion yeast	S-ASM inh	LDHA inh
CCN(CC)c1ccc(S(N)(=O)=O)cc1N	.	.	.	.	.	3.6
COc1ccccc1C(=O)Nc1ccc2oc(-c3ccc(F)cc3)nc2c1	7.3%	?	20µM*	3.6%	10.9%	-2.9
N#C/C(=C/c1ccc(-c2ccccc2F)o1)c1nc2ccccc2[nH]1	.	.	.	.	.	10.9
COC(=O)[C@H]1Cc2c([nH]c3ccccc23)[C@H](c2ccccc2)N1	-0.5%	8.5%	-4.2%	-4.3%	-0.4%	-0.5
COC(=O)c1c(N(S(C)(=O)=O)S(C)(=O)=O)sc2c1CCN(c1ncc(C(F)(F)F)cc1Cl)C2	4.4%	-14.5%	-19.3%	-4.2%	-1.4%	3.2
CCN(CC)CCCNC(=O)CCc1c(C)n(CC)c2cc(-c3ccccc3OC)nn2c1=O	7.5%	9.6%	3.6%	-1.2%	2.1%	-0.9
N=C(N)Cc1ccccc1	.	.	.	.	.	-7.4
COc1ccc(Oc2coc3cc(OC(=O)/C=C/c4ccccc4)ccc3c2=O)cc1	4.6%	25.3%	25.1µM*	2.4%	2.8%	-6.7
CC(=O)OCC1OC(n2ccc3ccccc32)C(OC(C)=O)C(OC(C)=O)C1OC(C)=O (stereo not drawn)	2.9%	-13.6%[11.4 µM]	0.6%	-1.8%	5.8%	2.1
Cc1cccc(CN2CCN(C(=O)c3cccc4ccccc34)CC2)c1	3.5%	-18.0%	31.6µM*	1.6%	0.9%	-9.6
CN(C)S(=O)(=O)c1cccc(-c2cn3cc(Cl)ccc3n2)c1	-0.2%	-2.9%	28.2µM*	-5.3%	4.0%	-2.5
CC(C)(C)C(=O)COC(=O)c1ccc(F)cc1Cl	.	.	.	.	.	3.1
Cc1ccc(SCCN2CCN(Cc3ccccc3)CC2)cc1	4.7%	13.5%	-1.3%	?	-0.5%	-30.9*
O=[N+]([O-])c1ccc(C(O)CN2CCN(c3ccccc3)CC2)cc1 (stereo not drawn)	4.5%	1.8%[56.9 µM]	.	4.1%	1.0%	-4.2
O=C(Nc1ccc(-n2cccn2)c(F)c1)C1CCCN(C(=O)c2ccoc2)C1 (stereo not drawn)	.	.	.	.	.	-30.9*
Oc1ccc(-c2cnc3c(Nc4cccc(OC(F)(F)C(F)F)c4)nccn23)cc1	.	.	14.2%	.	.	-5.0
c1ccc(Oc2nc3ccccc3n3cccc23)cc1	1.6%	12.4%	28.2µM*	-1.9%	-3.5%	0.2
CC1(CBr)C2CCC1(C)C1(OCCO1)C21OCCO1 (stereo not drawn)	.	.	.	.	.	-2.3
N#CC(C#N)=Cc1cn(-c2ncc(C(F)(F)F)cc2Cl)c2ccccc12	8.9%	-42.3%	15.8µM*	9.8%	-8.4%	0.8
CCN(CC)CCCNCC(=O)Nc1cc(C)on1	3.2%	8.7%	-0.6%	-2.5%	-1.8%	-30.2*
NS(=O)(=O)c1ccc(NC(=O)c2cc(-c3cccs3)nc3ccccc23)cc1	-7.1%	-12.3%	?	-3.8%	175.3%	-3.7
Cc1c(C(=O)N2CCN(c3ncccn3)CC2)sc2nc3n(c(=O)c12)CCCC3	1.3%	17.8%[11.4 µM]	28.2µM*	0.1%	-1.7%	-2.3
O=C(CNC(=S)N(Cc1ccccc1)Cc1cccnc1)NC1CC1	3.1%	-32.5%	25.1µM*	-7.4%	0.9%	-2.1
CN(C)CC(O)Cn1c2ccc(Br)cc2c2cc(Br)ccc21 (stereo not drawn)	.	0.67µM*	.	.	.	.
COc1ccc(NC(=O)c2cc3c(s2)-c2c(C)cccc2OC3)cc1Cl	3.0%	-50.7%	25.1µM*	.	.	-13.9
SMILES	mIDH1 inhibitor	RGS4 inh	ClpP mod	Mito fusion yeast	S-ASM inh	LDHA inh
Cc1cccc(-c2nnc(SCCOc3ccc4c(C)cc(=O)oc4c3)o2)c1	10.4%	10.0%	10µM*	-4.4%	-5.3%	-4.6
CCOC(=O)c1[nH]c2cc3c(cc2c1NC(=O)CN1CCC(C)CC1)OCO3	2.6%	30.5%	11.2µM*	-0.2%	60.6%	2.6
COc1cc2nc(C3CCC3)nc(N3CCN(c4ccccc4OC)CC3)c2cc1OC	2.7%	-27.5%	-3.4%	14.1µM*	-9.2%	0.7
CCCCNC(=O)Nc1nnc(-c2ccccc2)o1	1.1%	13.7%	14.1µM*	-2.5%	1.0%	-7.0
O=C(N/N=C/C1CC=CCC1)C1CCCCC1 (stereo not drawn)	.	.	.	.	.	8.3
Cc1cc(NCCCN2CCOCC2)n2ncc(-c3ccc(Cl)cc3)c2n1	11.0%	12.5%	25.1µM*	-7.7%	9.8%	-10.2
CCCNc1c(NC(=O)NC2(CC(=O)OCC)CCCCC2)c(=O)oc2ccccc12	.	.	.	.	.	-6.7
Nc1nc2ccccc2n1/N=C/c1cccnc1	3.2%	-43.4%	0.3%	.	-0.3%	-4.1
CCCCCOc1ccc(C(=O)OCC(=O)Nc2cc(C)on2)cc1	5.3%	-0.7%	17.8µM*	-33.0%	2.5%	-3.8
COCCn1ccc2c(OCC(=O)NCc3ccccc3)cccc2c1=O	2.6%	2.3%	-30.0%	0.4%	.	-4.8
COc1cc(-c2nnc(-c3cc(OC)c(OC)c(OC)c3)o2)cc(OC)c1OC	0.0%	39.7%	25.1µM*	-8.0%	1.2%	-3.0
CCCCNC(=O)CN1C(=O)c2c(c3ccccc3n2C)C1c1ccc(OC)cc1 (stereo not drawn)	4.2%	-34.0%	31.6µM*	.	.	2.0
CCCCn1c(N)c(N(CC)C(=O)c2cccc(S(=O)(=O)N3CCCc4ccccc43)c2)c(=O)[nH]c1=O	0.4%	-29.9%	1.9%	-0.3%	5.7%	-1.1
COc1ccc(OCc2cc(C3Nc4ccccc4C(=O)N3Cc3ccccc3)ccc2OC)cc1 (stereo not drawn)	.	.	.	.	.	7.8
COCCOC(=O)C1=C(C)NC(C)=C(C(=O)OC/C=C/c2ccccc2)C1c1cccc([N+](=O)[O-])c1 (stereo not drawn)	.	-5.8%[56.9 µM]	.	5.8µM*	.	.
FC(F)C(F)(F)Oc1cccc(Nc2nccn3c(-c4ccc5ccccc5c4)cnc23)c1	.	.	4.1%	.	.	-79.3*
CN(CC(=O)Nc1cccc(F)c1)C(=O)C1CCN(C(=O)c2ccc(Cl)cc2)CC1	-0.8%	-2.7%	-0.7%	0.1%	-0.8%	-3.4
O=C(COC(=O)c1ccc(N2CCCC2=O)cc1)c1ccc2c(c1)CCCC2	.	.	.	.	.	-11.3
Cc1ccc(-n2nc(C)c(NC(=O)COC(=O)c3ccccc3NCCO)c2C)cc1	-3.2%	5.2%	28.2µM*	-3.1%	i	-6.2

Assay outcomes: PubChem BioAssay, National Center for Advancing Translational Sciences (NCATS)
